Screens from PubChem BioAssay.
Sampled rows, rich in hits. Any-hit rate of the full collection: about 3.6%.
TRHR enhancer-1: allosteric enhancers of human TRH receptor. P34981. TRHR cells, fluo-8 calcium fluorescence, EC20 TRH enhancement. enhancement, % at 2 µM. hit rate 0.66% among 360,000. AID 493056; in the data active = enhancement above about 30%
Target sequence (P34981 whole entry, looked up): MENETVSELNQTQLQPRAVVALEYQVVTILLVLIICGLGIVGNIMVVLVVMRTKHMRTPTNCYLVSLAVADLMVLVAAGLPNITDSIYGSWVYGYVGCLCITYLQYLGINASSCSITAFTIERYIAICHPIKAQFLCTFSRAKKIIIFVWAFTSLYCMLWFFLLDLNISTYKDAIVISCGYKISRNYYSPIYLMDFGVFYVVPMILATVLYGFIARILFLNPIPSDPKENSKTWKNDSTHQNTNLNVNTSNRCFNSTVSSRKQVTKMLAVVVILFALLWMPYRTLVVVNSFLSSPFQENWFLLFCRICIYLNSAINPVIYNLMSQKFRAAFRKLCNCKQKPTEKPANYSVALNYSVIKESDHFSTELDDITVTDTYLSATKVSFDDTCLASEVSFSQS
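TRHR-expressing cells loaded with fluo-8 calcium dye were read kinetically (ex 480/em 530) during compound addition, then stimulated with an EC20 of TRH (10 nM final). Enhancement of the Gq-mediated intracellular calcium response was scored.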
LDHA inh: inhibitors of human lactate dehydrogenase A; purified LDHA, NADH/diaphorase-resazurin fluorescence; active compounds read low; activity change, % (values are at about 110 or 230 µM); hit rate 0.15% among 480,000; AID 1347041; in the data active = activity change below about -30%; inconclusive = mostly about -25% to -30%
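Human LDH5 (2 nM) was incubated with 0.06 mM NADH and 0.2 mM pyruvate for 5 min at room temperature in Tris pH 7.4. Remaining NADH was coupled through diaphorase/resazurin, and resorufin fluorescence was read at 0 and 20 min.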
D1 agonist: agonists of human D1 dopamine receptor | P21728 | HEK293 T-REx D1 cells, calcium flux, agonist mode | activation, % at 2 µM | hit rate 1% among 360,000 | AID 504660
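Agonism was scored from calcium flux recorded over 180 s (1 read/s) after pintool compound addition, following a 10-cycle baseline. Cells were inducible force-coupled HEK293 TREx D1, plated overnight at 30 C and loaded with no-wash calcium dye.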
TRHR agonist-1: agonists of human TRH receptor; P34981; TRHR cells, calcium flux fluo-8, FDSS agonist mode; activation, % at 2 µM; hit rate 0.18% among 360,000
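TRHR-expressing cells loaded with fluo-8 calcium dye; 23 nL library compound pin-transferred, kinetic FDSS fluorescence (Ex 480/Em 530) recorded about 180 s for agonist-induced calcium release, before a 10 nM TRH EC20 addition for potentiator mode.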
D1 potentiator: enhances dopamine response at the human D1 receptor. potentiation, % at 10 µM. AID 504651. HEK293 TREx D1 cells, calcium flux, dopamine EC20 potentiation. hit rate 0.036% among 360,000; in the data active = potentiation above about 30%
D1 antag: antagonists of human D1 dopamine receptor | activity change, negative = inhibition, % at 10 µM | P21728 | HEK293 TREx D1 cells, calcium flux, dopamine EC80; active compounds read low | hit rate 3.2% among 360,000; in the data active = activity change below about -30%
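Calcium flux readout: force-coupled, inducible Hek293 Trex D1 line, cells induced overnight at 30 C with tetracycline, dye-loaded 30–90 min at RT. Antagonism scored against EC80 dopamine challenge given 180 s after compound.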
TRHR enhancer-2: human TRH receptor allosteric enhancement confirmation. shares compounds with TRHR enhancer-1. TRH receptor cell assay, enhancer confirmation qHTS. activity change, negative = inhibition, % at 46.1 µM. 970 tested, under 10 active. AID 493076; active = well fitted curve in the direction sought with a large enough effect; inconclusive = small, poorly fitted or top-dose-only effect, or another doubt; inactive = no such curve, though single readings can be large; an effect the other way counts as inactive or inconclusive;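 also: compound effect scored on response to added TRH at EC20 of 10 nM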
TRHR agonist-2: human TRH receptor agonism confirmation | shares compounds with TRHR enhancer-1 | TRHR-expressing cells, agonist activation read-out | Potency, µM (series often up to 46.1 µM), most hits filed as activators | hit rate 8% among 970; active = well fitted curve in the direction sought with a large enough effect; inconclusive = small, poorly fitted or top-dose-only effect, or another doubt; inactive = no such curve, though single readings can be large; an effect the other way counts as inactive or inconclusive; also: nearly all actives have a fitted effect of over 75% in size
Numbers stand for hits; n = inactive; u = inconclusive; x = no result given. Rule as the data show it, unless noted: active = activation above about 30%; inactive = the rest.

SMILES | TRHR enhancer-1 | LDHA inh | D1 agonist | TRHR agonist-1 | D1 potentiator | D1 antag | TRHR enhancer-2 | TRHR agonist-2
Cc1cc(C)n(-c2ccc(C(=O)Nc3cccc(S(=O)(=O)N(C)C)c3)cc2)n1 | n | n | n | n | n | n | x | x
CC(C)(C)OC(=O)Nc1ccc(C(=O)NCC(c2ccco2)N2CCCCC2)cc1 (stereo not drawn) | x | n | x | x | x | x | x | x
CC(C)c1ccccc1N=C1SCCN1C1CCS(=O)(=O)C1 (stereo not drawn) | 70 | n | n | n | n | n | n | u
COc1ccc(NC(=O)Cn2nnc(-c3ccccc3NS(=O)(=O)c3ccc(OC)cc3)n2)cc1 | 41 | n | n | n | n | n | n | n
Cc1ccccc1CN1c2ccccc2-c2nc(SCC(N)=O)ncc2S1(=O)=O | n | n | n | n | n | n | x | x
CC(=O)Nc1cc2c(nc1C)nc(C)n2Cc1ccc(Br)cc1 | 46 | n | n | n | n | n | n | n
O=C(Cn1cnc2c(cnn2-c2ccccc2)c1=O)N1CCOCC1 | n | n | n | n | n | n | x | x
COc1cc(C2c3c(-c4ccccc4)n[nH]c3C(=O)N2c2ccc(C(=O)O)cc2)ccc1O (stereo not drawn) | n | n | n | n | x | n | x | x
Brc1ccc(-c2noc(CCc3nc4ccccc4[nH]3)n2)cc1 | x | n | x | x | x | x | x | x
N#Cc1cccnc1SCc1cccc(C(F)(F)F)c1 | x | n | x | x | x | x | x | x
O=S(=O)(c1ccc2oc3ccc(S(=O)(=O)N4CCCCCC4)cc3c2c1)N1CCCCCC1 | x | n | x | x | x | x | x | x
CCN(CC)CCCNC(=S)N1CCN(c2nc(-c3ccccc3)cs2)CC1 | 42.2 | n | n | n | n | -37.4 | n | u
COc1ccc(NC(=O)CC(C)=O)c(OC)c1 | n | n | n | n | n | n | x | x
CCC(CC)c1nnc(NC(=O)c2ccc(Cl)c(S(=O)(=O)N3CCc4ccccc43)c2)s1 | x | n | x | x | x | x | x | x
COc1ccccc1CN(C)C(=O)CN1CCN(S(=O)(=O)c2ccc3c(c2)OCCCO3)CC1 | 55 | n | n | n | n | n | n | n
O=c1cc(-c2ccccc2)c2ccc(OC/C=C/c3ccccc3)cc2o1 | x | n | x | x | x | x | x | x
CCCCn1nnnc1SCC(=O)NNC(=O)C1CCCCC1 | 42 | n | n | n | n | n | n | n
O=C(N/N=C/c1c(O)n(-c2ccccc2Cl)c(=O)c2ccccc12)c1cccnc1 | 40 | n | n | n | n | n | n | u
O=C(c1cc(COc2c(F)cccc2F)on1)N1CCC(c2ccncc2)CC1 | n | n | n | n | n | n | x | x
Cc1[nH]nc2c1C(c1cnn(C)c1)C(C#N)=C(N)O2 (stereo not drawn) | 55 | n | n | n | n | n | n | n
Cc1ccc(C(=O)NCC(=O)OCc2c(F)cccc2Cl)cc1 | n | n | n | n | n | n | x | x
COc1ccc(CNCC(O)COc2ccc(C)cc2[N+](=O)[O-])cc1 (stereo not drawn) | n | n | n | 34 | n | n | n | n
CCn1c(C)c(C)c2cc(C(=O)NC3CCCCCC3)ccc21 | 45 | n | n | n | n | n | u | n
O=C(CCCn1c(=O)[nH]c2cc(Cl)ccc2c1=O)NCCCN1CCCC1 | n | n | n | n | n | n | x | x
O=C(NCCCN1CCCCC1)C1CCC(CNS(=O)(=O)c2cccc3nsnc23)CC1 (stereo not drawn) | 48 | n | n | n | n | n | n | n
CC1(OC(=O)C2CCCC2)C(=O)C=C2C=C(c3ccsc3)N(CC3CC3)C=C2C1=O (stereo not drawn) | n | n | n | n | n | -33 | x | x
N#Cc1nc(COc2ccccc2)oc1NCCCn1ccnc1 | 57 | n | n | n | n | -33 | n | n
CCCCN(C(=S)NC(=O)c1ccccc1)c1c(N)n(Cc2ccccc2)c(=O)[nH]c1=O | n | n | n | n | n | n | x | x
COc1ccc(CNC(=O)c2cc(C3CC3)nc3c2cnn3C(C)C)cc1 | 43 | n | n | n | n | n | n | u
